In test [1] the test system is Klebsiella pneumoniae. Conditions: Concentration 32 ug.mL-1; ASSAY_TEST Inhibition of Bacterial Growth; detection method Absorption (OD600); MEDIA CAMHB; plate type 384well; NBS; CORNING #3640; time 18 hr.
Test [2] has as its system Candida albicans. Conditions: 32 ug/mL.
Test [3] has as its system Cryptococcus neoformans. Conditions: Concentration 32 ug.mL-1; ASSAY_TEST Inhibition of Fungal Growth; detection method Resazurin; Absorption (OD600-OD570); plate type 384well; NBS; CORNING #3640. (In general: Resazurin is reduced to fluorescent resorufin, in cell work by metabolically active cells.)

Experimental findings from ChEMBL document CHEMBL4513135, “CO-ADD screening of IQOG CSIS (Spain) compounds” are described below.

The structures appear in SMILES notation. Values joined by “and” are separate entries in the source; they are usually repeats but may differ in a detail not shown here. Equal entries are not always repeated. Entries with a potency or affinity are not part of this list.

The term Inhibition denotes the change of the read-out against control, counted positive when it falls.

Take `N#Cc1c(-c2ccccc2)c2ccc3ccccc3c2oc1=O`: the Inhibition in test [1] was 8.94%; in test [2], 3.25%; in test [3], -60.47%.
Consider `O=C1SC(SCc2ccccc2)=NC1=Cc1ccc2c(c1)OCO2`, for which the Inhibition was -9.46% in test [1], 1.96% in test [2] and -6.24% in test [3].
For the compound `CCOC(=O)C1=C(C)OC(N)=C(C#N)C1c1cccs1` (stereo unspecified), the Inhibition in test [1] was 7.75%; in test [2], 0.39%; in test [3], -27.56%.
`Cc1ccc(C2CC2(N)C(=O)O)cc1.Cl` (stereo unspecified): the Inhibition is 13.97% in test [1], 1.46% in test [2] and -7.69% in test [3].
In the case of `N#Cc1cc(C#N)c(NCc2ccccc2)nc1N`, the Inhibition was -14.3% in test [1], 1.7% in test [2] and 5.02% in test [3].
Take `Cc1ccc(CNNC(=O)c2cc3ccccc3n2C)cc1`: the figures for the Inhibition in test [1], in test [2] and in test [3] were -14.45%, 1.69% and -0.2%, respectively.
The matching figures for `CN1C/C(=C\Br)n2c1c(C#N)cc(C#N)c2=O`: 4.89%, 3.61% and -48.49%.
The matching figures for `Cc1nn(-c2ccccc2)c2nc(C)n3nc(-c4ccccc4)nc3c12`: 3.45%, -2.98% and -5.73%.
On to `C#CCN(C)c1cc(Cl)nc(N)n1`, for which the Inhibition was 16.87% in test [1], 11.4% in test [2] and -46.13% in test [3].
As for `CC(=O)CCc1c[nH]c2ccccc12`, the Inhibition in test [1] is 20.76%; in test [2], 1.89%; in test [3] it was -0.29%.
As to `Cn1c(C(=O)O)cc2cc(OCCCC3CCN(Cc4ccccc4)CC3)ccc21`, the values for the Inhibition in test [1], in test [2] and in test [3] were 12.92%, 6.79% and -100.02%, respectively.
On the same counts, the results for `CNC(=O)c1c(Cl)c2cc(OCc3ccccc3)ccc2n1C` are 13.13%, 4.9% and -46.6%.
The matching figures for `C=C1CN(C)c2ncc(C#N)c(=N)n21`: 0.03%, 0.69% and -57.29%.
Consider `CS(=O)(=O)O[C@H]1CC[C@H](OS(C)(=O)=O)CC1`, for which the Inhibition in test [1] is 13.68%; in test [2] it was 3.52%; in test [3], -30.83%.
As to `CCOC(=O)c1c(C)nc2nc3c(c(N)c2c1-c1ccc(OC)cc1)CCCCCC3`, the Inhibition in test [1] was 2.79%; in test [2], -1.03%; in test [3] it was -97%.
On the same counts, the results for `CSC1=NC2(CC2c2ccccc2)C(=O)N1` (stereo unspecified) are 20.57%, -0.24% and 1.03%.
Turning to `Cc1ccc(CNNC(=O)c2c[nH]c3ccccc23)cc1`, the Inhibition was 5.46% in test [1], -1.04% in test [2] and -5.03% in test [3].
The matching figures for `Nc1n[nH]c2c1C(c1ccccc1)CC(=O)N2` (stereo unspecified): 23.2%, 1.67% and -57.28%.
On to `CCOc1nc(N)c(C#N)cc1C#N`, for which the Inhibition in test [1] is 12.55%; in test [2] it was 44.3%; in test [3], -83.12%.
The matching figures for `CN1C/C(=C\Cl)n2c1c(C#N)cc(C#N)c2=O`: 5.49%, 1.11% and -52.5%.
On the same counts, the results for `N#CC1=C(N)Oc2c(ccc3ccccc23)C1c1ccc(Cl)c(Cl)c1` (stereo unspecified) are -23.32%, 1.53% and -2.77%.
The matching figures for `Nc1c2c(nc3c1C(c1ccccc1)c1ccc4ccccc4c1O3)CCCC2` (stereo unspecified): 7.96%, 0.57% and 5.07%.
As to `COc1cc(C=NNC(=O)Cc2c[nH]c3ccccc23)ccc1O`, the Inhibition in test [1] is -2.6%; in test [2], 0.74%; in test [3], -1.83%.
On the same counts, the results for `N#Cc1cc(C#N)c(Cl)nc1N` are -13.03%, 2.15% and -5.53%.
`NNC(=O)c1c[nH]c2ccc(OCc3ccccc3)cc12`: the Inhibition in test [1] amounted to 3.4%; in test [2] it was 1.23%; in test [3], 0.02%.
The matching figures for `COc1cc(C2C(C#N)=C(N)Oc3ccc4ccccc4c32)ccc1O` (stereo unspecified): 5.47%, 0.23% and -49.89%.
For the compound `C1CNCCNCCNCCNC1`, the Inhibition in test [1] is 5.58%; in test [2], 4.25%; in test [3], -3.46%.
The matching figures for `Cl.Nc1c2c(nc3c1C(c1ccccc1)c1ccc4ccccc4c1O3)CCCC2` (stereo unspecified): 22.34%, 1.77% and -1.1%.
`COc1cc(C2C(C#N)=C(N)Oc3c2ccc2ccccc32)ccc1O` (stereo unspecified): the Inhibition was -1.93% in test [1], 22.7% in test [2] and -42.63% in test [3].
Turning to `N#Cc1c(NC2CCC(Cc3ccccc3)CC2)nc(NC2CCN(Cc3ccccc3)CC2)c(C#N)c1-c1ccccc1` (stereo unspecified), the Inhibition in test [1] is -7.01%; in test [2], 2.46%; in test [3], -20.4%.
Turning to `COc1ccccc1C1c2ccc3ccccc3c2OC(=NBr)C1(Br)C#N` (stereo unspecified), the figures for the Inhibition in test [1], in test [2] and in test [3] were 11.44%, 0.7% and -47.56%, respectively.
In the case of `N#Cc1cc2c(N)c3c(nc2nc1N1CCCCC1)CCCC3`, the Inhibition was 18.01% in test [1], 1.35% in test [2] and -98.63% in test [3].
On to `C=CCNc1[nH]c2ccc(O)cc2c1C#N`, for which the Inhibition was 7.13% in test [1], 2.34% in test [2] and -48.34% in test [3].
The matching figures for `Cc1ccc(C2c3c(nc4c(c3N)CCCC4)Oc3ccc4ccccc4c32)cc1` (stereo unspecified): 2.87%, 1.23% and 2.32%.
Consider `Cl.NC1(C(=O)O)CC1c1ccccc1` (stereo unspecified), for which the Inhibition in test [1] is 9.92%; in test [2], 1.66%; in test [3], -5.74%.
Turning to `O=C(COc1ccc2ccccc2c1)N/N=C/c1c[nH]c2ccccc12`, the Inhibition in test [1] is 8.99%; in test [2], 0.9%; in test [3], -4.09%.
For `CC1Cc2c(nc3c(c2N)CCCC3)NC1=O` (stereo unspecified), the Inhibition was 17.01% in test [1], 1.73% in test [2] and -61.31% in test [3].
In the case of `COc1ccc(C=C2N=C(SC)N(C)C2=O)cc1`, the results for the Inhibition in test [1], in test [2] and in test [3] were -13.67%, 0.01% and -7.91%, respectively.
On the same counts, the results for `COc1ccc(C2c3ccc4ccccc4c3OC(=NBr)C2(Br)C#N)cc1` (stereo unspecified) are 6.43%, 2.22% and -24.77%.
On the same counts, the results for `Cn1ccnc1C1C2=C(CC(C)(C)CC2=O)Oc2nc3c(c(N)c21)CCC3` (stereo unspecified) are 9.18%, -1.44% and -62.95%.
The matching figures for `N#CC1(Br)C(=N)Oc2ccc3ccccc3c2C1c1cccc([N+](=O)[O-])c1` (stereo unspecified): 16.38%, 11.2% and -26.58%.
Turning to `N#Cc1c(-c2cccc([N+](=O)[O-])c2)c2ccc3ccccc3c2oc1=O`, in test [2], the Inhibition was 4.25% and -0.04% and 3.33%.
In the case of `Cn1ccnc1C1C(C#N)=C(N)Oc2c1ccc1cccnc21` (stereo unspecified), the results for the Inhibition in test [1], in test [2] and in test [3] were 9.74%, 0.91% and -53.28%, respectively.
Regarding `COc1cc(C2c3c(nc4c(c3N)CCCC4)Oc3ccc4ccccc4c32)cc(OC)c1OC` (stereo unspecified), the Inhibition was 23.56% in test [1], 1.11% in test [2] and -4.42% in test [3].
On to `CC(=O)N1CC(=O)NC1=S`, for which the Inhibition in test [1] turned out to be 17.26%; in test [2] it was 1.1%; in test [3], 1.05%.
On the same counts, the results for `Cc1[nH]nc2c1C(c1ccc(O)c(O)c1)C(C#N)=C(N)O2` (stereo unspecified) are 21.92%, 0.31% and 0.65%.
The matching figures for `Cn1ccnc1C1c2c(nc3c(c2N)CCC3)Oc2ccc3ccccc3c21` (stereo unspecified): 7.74%, 1.46% and -36.13%.
On the same counts, the results for `N#CC1=C(N)Oc2c(ccc3ccccc23)C1c1ccc(O)cc1` (stereo unspecified) are 6.16%, 0.86% and -59.36%.
In the case of `O=Cc1c(-c2ccc(Br)cc2)nc2ccccn12`, the Inhibition in test [1] is 19.86%; in test [2], 0.21%; in test [3] it was -4.41%.
As for `C#CCNc1nc(NC2CCN(Cc3ccccc3)CC2)c(C#N)cc1C#N.Cl`, the Inhibition in test [1] is -9.27%; in test [2], 1.54%; in test [3], -92.81%.
On the same counts, the results for `CC1Cc2c(Br)nc3nc4c(c(N)c3c2NC1=O)CCCC4` (stereo unspecified) are 20.62%, -0.9% and -91.63%.
On the same counts, the results for `CC#CCN.Cl` are 8.69%, 3.96% and -2.53%.
The matching figures for `COc1cc(C2CC2(N)C(=O)O)ccc1O` (stereo unspecified): 3.5%, -0.44% and -0.8%.
As for `CC(C)(C)OC(=O)Nc1ccc(Cl)cn1`, the Inhibition is 13.6% in test [1], -0.26% in test [2] and -54% in test [3].
On the same counts, the results for `Nc1nc(N)c(C=O)c(-c2ccccc2)c1C=O` are -1.67%, 9.69% and -7.8%.
In the case of `Cc1ccc(S(=O)(=O)N[C@H]2CC[C@H](O)CC2)cc1`, the Inhibition was 11.86% in test [1], 0.9% in test [2] and -40.23% in test [3].
Turning to `CC(=O)Oc1ccc(C=C2N=C(c3ccccc3)OC2=O)c(OC(C)=O)c1`, the results for the Inhibition in test [1], in test [2] and in test [3] were 2.13%, 3.75% and -6.54%, respectively.
Regarding `O=C(N/N=C/c1ccc(Cl)cc1)c1cc2ccccc2[nH]1`, the Inhibition is -19.43% in test [1], 3.28% in test [2] and -0.9% in test [3].
The matching figures for `O=C(N/N=C/c1ccc([N+](=O)[O-])cc1)c1cc2ccccc2[nH]1`: 7.41%, 0.87% and -3.37%.
The matching figures for `N#Cc1cc(C#N)c(N2CCCC2)nc1N1CCCC1`: 22.43%, -0.31% and -5.24%.
As for `O=C(NCc1ccccc1)c1cc2ccccc2[nH]1`, the Inhibition was 1.5% in test [1], -0.44% in test [2] and -6.86% in test [3].
On the same counts, the results for `COc1nc2nc3c(c(N)c2cc1C#N)CCCC3` are 13.26%, 2.72% and -84.27%.
Consider `Cc1n[nH]c2c1C(c1ccc([N+](=O)[O-])cc1)C(C#N)=C(N)O2` (stereo unspecified), for which the Inhibition is -7.74% in test [1], 3.15% in test [2] and -4.51% in test [3].
As to `CNCc1cc2cc(OC)ccc2n1C.Cl`, the results for the Inhibition in test [1], in test [2] and in test [3] were 8.64%, -1.26% and 1.35%, respectively.
`COc1ccc2cc(C3C4=C(CC(C)(C)CC4=O)Oc4nc5c(c(N)c43)CCC5)c(Cl)nc2c1` (stereo unspecified): the Inhibition in test [1] is 7.42%; in test [2] it was 10.1%; in test [3], -1.53%.
The matching figures for `N#Cc1c(N)nc(N2CCOCC2)c(C#N)c1-c1ccccc1`: 3.68%, 1.23% and -3.16%.
On the same counts, the results for `O[C@H]1CC[C@H](NCc2ccccc2)CC1` are 16.79%, -0.77% and -37.74%.
The matching figures for `COC(=O)C(=Cc1ccccc1)NC(=O)c1ccccc1`: 12.18%, 0.5% and -5.65%.
As for `CCOC(=O)C1=C(C)OC(N)=C(C#N)C1c1ccc(OC)c(OC)c1` (stereo unspecified), the Inhibition was 9.11% in test [1], 3.32% in test [2] and -51.05% in test [3].
`N#Cc1cc2c(N)c3c(nc2nc1Cl)CCCC3`: the Inhibition in test [1] was 24.47%; in test [2], 2.63%; in test [3], -42.44%.
On the same counts, the results for `N#CC1=C(N)Oc2c(ccc3ccccc23)C1c1c(Cl)cccc1Cl` (stereo unspecified) are 5.34%, -0.77% and -4.89%.
